The source of these data is article PMC7819943, “Rice protein-binding microarrays: a tool to detect cis-acting elements near promoter regions in rice”.

The full ranking holds about 39,000 sequences; the median of “fluorescence intensity (a.u.)” is about 4,300, and the highest 2% start at about 39,000. The sample holds the highest values, similar sequences and a random draw of the others, so the mix is not that of the screen.

The target of this experiment is T1, OsSMF1 (Oryza sativa, UniProt Q6ZLB0 1-436).
T1 sequence: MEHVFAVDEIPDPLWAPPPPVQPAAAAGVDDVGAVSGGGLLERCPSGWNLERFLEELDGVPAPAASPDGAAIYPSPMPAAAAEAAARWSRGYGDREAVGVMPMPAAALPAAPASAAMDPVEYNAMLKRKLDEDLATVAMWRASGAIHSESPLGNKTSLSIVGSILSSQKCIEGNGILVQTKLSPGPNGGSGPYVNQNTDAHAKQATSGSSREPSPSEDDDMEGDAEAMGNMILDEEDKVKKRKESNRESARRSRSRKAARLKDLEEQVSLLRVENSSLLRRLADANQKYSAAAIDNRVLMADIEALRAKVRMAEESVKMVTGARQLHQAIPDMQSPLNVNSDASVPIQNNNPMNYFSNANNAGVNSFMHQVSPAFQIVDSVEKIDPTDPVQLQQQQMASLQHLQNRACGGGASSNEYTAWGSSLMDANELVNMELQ
Briefly: protein-binding microarray (RPBM); PBS, 2% BSA, 51.3 ng/ul salmon testes DNA, 50 uM zinc acetate, 200 nM TF, 25 C, 1 h; high values mean tight binding. The conditions noted are these: protein: recombinant; tags: N-terminal polyhistidine and DsRed monomer fusion (pET32a); chain copies: 2; label: CyDye5-dUTP incorporated in the synthesized complementary strand; 3' TTTTT single-stranded linker to array surface; dsDNA, one strand shown. An outline of the steps:
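A custom Agilent array was converted to double-stranded form by primer extension with Cy5-dUTP and blocked with 2% BSA. Protein at 200 nM in PBS with 2% BSA, salmon testes DNA and 50 µM zinc acetate was applied for 1 h at 25 °C, followed by washing. The proteins were polyhistidine–DsRed N-terminal fusions of transcription factors, expressed in E. coli BL21-CodonPlus and Ni–NTA-purified. The binding signal is per-feature fluorescence intensity (arbitrary units) from an Axon 4000B scanner.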
For “AGCAAATATTTACTGTAGTACTACACTGTCAAATCATGTACGGAGTCACCTAGTGCAG”, the binding signal was 3610 fluorescence intensity (a.u.).
Next, “AATCGATTCTCCACTACTCTCTCGTCATTGTTCCCATGTTCGGAGTCACCTAGTGCAG”: 3270 fluorescence intensity (a.u.); “ACAATGTTCCGGGTCTTATATTGCCAAATCAGTGACGTACCGGAGTCACCTAGTGCAG”: 59800 fluorescence intensity (a.u.); “ATAAATACCAGCTTTCCAACCATCACTTATTCACTTGCCCCGGAGTCACCTAGTGCAG”: 3740 fluorescence intensity (a.u.).
Then “CGGCTTACGGCCGCCTGTCGGGGAAGATGACTCCCTCTTCCGGAGTCACCTAGTGCAG”, with 5050 fluorescence intensity (a.u.).
Regarding “GGTTGAAGTTAATACGTGCCAAATCTATAACTTTATTCCGCGGAGTCACCTAGTGCAG”, the binding signal was 3300 fluorescence intensity (a.u.).
Next, “GTCCCTCCGCCGGCATCAGCTCAACGCCGCCGTCCTCCTCCGGAGTCACCTAGTGCAG”: 3370 fluorescence intensity (a.u.).
As for “TTTGGTGCGAGCGAAATACCAGGATCTTTATACACATAGCCGGAGTCACCTAGTGCAG”, the binding signal is 58000 fluorescence intensity (a.u.).
Regarding “GCCATGCATCCATACACGTCTACACTCTACACCCATTAACCGGAGTCACCTAGTGCAG”, the binding signal was 4850 fluorescence intensity (a.u.).
As for “AATCGATTCGAAATCCACACCGCTACTACGGCTAATTACGCGGAGTCACCTAGTGCAG”, the binding signal is 3870 fluorescence intensity (a.u.).
Take “GCTTTGCATAGGCACTTTCAAAACTAGATATTAGTAACGCCGGAGTCACCTAGTGCAG”: the binding signal was 51000 fluorescence intensity (a.u.).
Regarding “GCGGAGGTCGACCTTGGCGAGGTCGTCCACGTCCGGGTGCCGGAGTCACCTAGTGCAG”, the binding signal was 3340 fluorescence intensity (a.u.).
As for “GACGTGATAAAGAAGTTCAGATTTAGAAATAAATTTGAAGCGGAGTCACCTAGTGCAG”, the binding signal was 3820 fluorescence intensity (a.u.).
For “TGTCCCCGCGCATCCGCGGACGTGGCTGGGCAACTGCTCGCGGAGTCACCTAGTGCAG”, the binding signal is 8030 fluorescence intensity (a.u.).
With “TACTTATGTAAAAGGATTGATTTAAGAGAATGGTCCAAACCGGAGTCACCTAGTGCAG”, the binding signal is 44100 fluorescence intensity (a.u.).
In the case of “TTAATAGTATAGTAAGCAATTGTTGTATGAATTGGCTATTCGGAGTCACCTAGTGCAG”, the binding signal was 27200 fluorescence intensity (a.u.).
With “CCCCACCACCTCATCGATCCGCGCCACCACCCAACCCACCCGGAGTCACCTAGTGCAG”, the binding signal was 4250 fluorescence intensity (a.u.).
Then “TCTGTTAGTGTCATACTGTCATCGACATATAATATTCCCTCGGAGTCACCTAGTGCAG”, with 42500 fluorescence intensity (a.u.).
Regarding “ATATTGTCACGTGTCACATGTTAGTTTGTTCAGGAACGGACGGAGTCACCTAGTGCAG”, the binding signal is 5880 fluorescence intensity (a.u.).
Then “GGACACACACCCACACGCGCATCCATCCATCCATCCATCCCGGAGTCACCTAGTGCAG”, with 3220 fluorescence intensity (a.u.).
On to “GCGTGGTGCTGGTCTCCAAGGATCCCGACAACATCCGCGACGGAGTCACCTAGTGCAG”, for which the binding signal is 5380 fluorescence intensity (a.u.).
Consider “CACTGTTTGATGCTAAAACATATTACGTGTGCCGTTCATACGGAGTCACCTAGTGCAG”, for which the binding signal was 3580 fluorescence intensity (a.u.).
Next, “TGATCAATCAAGAAGACGATCGTGCCGATATCATGGCACCCGGAGTCACCTAGTGCAG”: 3940 fluorescence intensity (a.u.).
Regarding “GTGAGACTGGCGAGGCCCTTCTTGCGTGGCGCTGCAAGCTCGGAGTCACCTAGTGCAG”, the binding signal is 7600 fluorescence intensity (a.u.).
“CCACCACGTACAGTGCTTTCCTAGGCAGAAGCCCACTATCCGGAGTCACCTAGTGCAG”: the binding signal was 3490 fluorescence intensity (a.u.).
For “TAAGCTCCAAAGCCAGCTATAGCATGAGCTCCAAAATATACGGAGTCACCTAGTGCAG”, the binding signal is 45700 fluorescence intensity (a.u.).
Turning to “CCATTGATTGATTATCAGTGGGCGTAATCATCAGTCTAAACGGAGTCACCTAGTGCAG”, the binding signal is 42100 fluorescence intensity (a.u.).
Take “ATGAACATATTTCAATCGTTCAGTACCTTCAAGCCACAGGCGGAGTCACCTAGTGCAG”: the binding signal was 39800 fluorescence intensity (a.u.).
“TTGTCAAATCATGGCGTCATTAGGCTTAAAAGATTCGTCTCGGAGTCACCTAGTGCAG”: the binding signal is 4280 fluorescence intensity (a.u.).
Consider “ATCAAAATGGCAACAAAAGGGAGTCCAAAGTGAAAATTTTCGGAGTCACCTAGTGCAG”, for which the binding signal was 36100 fluorescence intensity (a.u.).
For the sequence “ACATCACCACCCACCTCACCCTGCCGCTCCCGAGCGCGATCGGAGTCACCTAGTGCAG”, the binding signal is 4000 fluorescence intensity (a.u.).
On to “AATATTCTCTGTCTCGGTGTGGTGTCTCTCCTCTGACGGCCGGAGTCACCTAGTGCAG”, for which the binding signal is 4810 fluorescence intensity (a.u.).
“AAGAGATCCTTGTGTTTCGGAAGAATTTTGGTTGGTGTATCGGAGTCACCTAGTGCAG”: the binding signal was 23500 fluorescence intensity (a.u.).
Consider “AGGTGCAGATGCTACTACTGATCTGGAACAGTGATCTCCACGGAGTCACCTAGTGCAG”, for which the binding signal was 3180 fluorescence intensity (a.u.).
In the case of “CCCATTGCTGTCTCTACCATGTGTCATCTTCCAATAAGCACGGAGTCACCTAGTGCAG”, the binding signal is 4950 fluorescence intensity (a.u.).
Take “GGCTGCGGCGCTGTCCCTCCGTCTGCGTGATCCGACAACCCGGAGTCACCTAGTGCAG”: the binding signal was 3800 fluorescence intensity (a.u.).
Take “AACCAACCAACCACGTCGATCGCTCGCAGTCGCCGCCGCGCGGAGTCACCTAGTGCAG”: the binding signal is 3840 fluorescence intensity (a.u.).
Then “GCAGGCTGAATAAAACTGTATTGTCATCGATGATATTGGTCGGAGTCACCTAGTGCAG”, with 5020 fluorescence intensity (a.u.); and “AAAACAAATATAGAGGAGACAGCTCATTTTATTTCCTTGACGGAGTCACCTAGTGCAG”, with 3340 fluorescence intensity (a.u.); and “ATAAGGGCCAGCATGTACGTGACAGTGCCATTCGGGCCCACGGAGTCACCTAGTGCAG”, with 4850 fluorescence intensity (a.u.).
Next, “AAGTCAGGGTGTCCACGTCATCACCCTCCCTCTTTCTCCTCGGAGTCACCTAGTGCAG”: 55700 fluorescence intensity (a.u.); “CTACATATCAGGTGTCCACGTCACCCTCTCTCTTTCCCCTCGGAGTCACCTAGTGCAG”: 37200 fluorescence intensity (a.u.).
